Assay results taken from PubChem BioAssay AID1850 (Southern Research Specialized Biocontainment Screening …, 2009).
The campaign covered roughly 310,000 compounds. About 1,000 (0.32%) were called active. Not all results are given here. Results with a measured potency or affinity are listed apart. Values without a mark were called inactive. No rule for the calls is given here.

Test: PhoP regulon inhibitors, Salmonella typhi PhoP promoter GFP reporter, confirmatory (AID 1850);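 also: 0% = induced wells with vehicle and 100% = uninduced wells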
Conditions: fluorescence, 4 h, at 50 µM, stronger effect = higher value

Compound | inhibition
CS(=O)(=O)Nc1cccc(C2=NN(C(=O)c3ccc(F)cc3)C(c3cccs3)C2)c1 (configuration not stated) | -1.48%
O=C1C2C(C(=O)N1/N=C/c1ccc([N+](=O)[O-])o1)C1C=CC2C12CC2 (configuration not stated) | -7.07%
O=C1OCCN1/N=C/c1ccc([N+](=O)[O-])o1 | -7.99%
O=C(c1cc(S(=O)(=O)N2CCOCC2)c(Cl)cc1Cl)N1CCCCC1 | -2.41%
OC(COc1ccccc1)CN(Cc1ccccc1)CC(O)COc1ccccc1 (configuration not stated) | -0.87%
CCOc1ccc(-c2cc(C)[n+](CCO)c(-c3ccc(OCC)cc3)c2)cc1 | -1.61%
CCOc1ccc(-c2cc(C)[n+](CCN3CCOCC3)c(-c3ccc(OCC)cc3)c2)cc1 | 8.34%
COC(=O)COc1ccc(C(=O)Cn2c(NCCCO)nc3ccccc32)cc1 | 4.11%
Cc1ccc(C(=O)CCS(=O)(=O)c2ccc(Br)cc2)cc1 | -6.22%
Cc1ccc(C(=O)CCS(=O)(=O)c2ccc(Cl)cc2)cc1 | 2.23%
COc1ccc(CC(=O)Oc2ccc(C(C)C)cc2)cc1S(=O)(=O)N1CCOCC1 | 5.73%
Cc1ccc(S(=O)(=O)NN2C(=O)c3ccccc3NC2c2ccco2)cc1 (configuration not stated) | -0.11%
O=C(O)c1ccc2c(c1)N(Cc1ccccc1)C(=O)c1ccccc1S2=O (configuration not stated) | -5.21%
COc1ccc(CSc2nnnn2Cc2ccccc2)cc1OC | -8.33%
COC(=O)C1=CO[C@@H](OC2OC(CO)C(O)C(O)C2O)[C@@H]2C(CO)=CC[C@H]12 (some centres not stated) | -13%
CN(C)C(=O)C12CCC(C)(C(=O)C1Br)C2(C)C (configuration not stated) | 7.02%
CCCC[C@@H]1CN=C(N)N1CCc1cc(C(F)(F)F)cc(C(F)(F)F)c1 | 11.5%
NC1=NC[C@H](c2ccccc2)N1CCc1cccc(F)c1 | 12.6%
NC1=NC[C@H](Cc2ccccc2)N1CCc1cc(C(F)(F)F)cc(C(F)(F)F)c1 | -32.4%

Compound | inhibition
FC(F)(F)c1cc(CCN2C(=S)NC[C@@H]2CC2CCCCC2)cc(C(F)(F)F)c1 | -1.84%
Cc1ccc(S(=O)(=O)N2CCCN(S(=O)(=O)c3ccc(C(F)(F)F)cc3)CC2)cc1 | -17.3%
Cc1nnc(N/N=C/c2c[nH]c3ccccc23)[nH]c1=O | -1.2%
Cc1cc(=O)[nH]c(N/N=C/c2ccccn2)n1 | 18.1%
Clc1cnc(N/N=C/c2ccncc2)c(Cl)c1 | 1.77%
Cc1ccccc1C(=O)Nc1ccnn1C1CCN(CCCc2ccccc2)CC1 | -1.21%
COC(=O)c1sccc1Oc1ccc(F)cc1[N+](=O)[O-] | 4.41%
CN(C)C(=O)c1sccc1Oc1ccc(F)cc1[N+](=O)[O-] | 7.3%
COc1ccc(CSCC(=O)Nc2ccccc2SC)cc1 | 8.6%
COc1cc2ncnc(NCCCN3CCOCC3)c2cc1OC | -4.12%
CN1CCC(OC(=O)c2cccc(Cl)c2)CC1 | 4.43%
CN1CCC(OC(=O)c2ccccc2Cl)CC1 | -6.15%
COc1ccc(C(=O)OC2CCN(C)CC2)cc1 | 3.95%
CN1CCC(OC(=O)c2ccccc2)CC1 | 8.65%
CCOC(=O)c1ncn2c1C(=O)OC2(C)C | 6.54%
CCOc1ccccc1OCc1nn2c(-c3ccc(C)cc3)nnc2s1 | 3%
C#CCOCCOCCOCCNc1nc(N2CCOCC2)nc(N2CCN(C(=O)CCCCCCCCCCNC(=O)[C@H]([C@@H](C)CC)n3cc(CCCCN=C(N)N)nn3)CC2)n1 | 5.04%
C#CCOCCOCCOCCNc1nc(N2CCN(C(=O)CCCCCCCCCCNC(=O)[C@H]([C@@H](C)CC)n3cc(CCCCCN)nn3)CC2)nc(N2CCN(C(=O)CCCCCCCCCCNC(=O)[C@H](CO)n3cc(CCCCCN)nn3)CC2)n1 | 9.35%
C#CCOCCOCCOCCNc1nc(N2CCOCC2)nc(N2CCN(C(=O)CCCCCCCCCCNC(=O)[C@H](CO)n3cc(CCCCCN)nn3)CC2)n1 | -10.9%

Compound | inhibition
C#CCOCCOCCOCCNc1nc(N2CCN(C(=O)[C@H]([C@@H](C)CC)n3cc(CCCCN)nn3)CC2)nc(N2CCN(C(=O)[C@H]([C@@H](C)CC)n3cc(CCCN=C(N)N)nn3)CC2)n1 | -1.05%
O=C(COC(=O)/C=C/c1ccc([N+](=O)[O-])cc1)NCc1ccccc1 | -8.81%
CCCCCCC(C)n1cc(C(C)=O)c(=O)n(C)c1=O (configuration not stated) | -9.33%
CN(C)CCNC(=O)CCCNC(=O)Cn1cnc2sc3c(c2c1=O)CCCC3 | 12.2%
Cc1ccc(-c2nn(C)c(=O)c3ccccc23)cc1S(=O)(=O)NCCO | -2.47%
COCC1=C(C(=O)OC(C)OC(=O)OC(C)C)N2C(=O)[C@@H](NC(=O)/C(=N\OC)c3csc(N)n3)[C@H]2SC1 (some centres not stated) | 15.8%
CO/N=C(\C(=O)N[C@@H]1C(=O)N2C(C(=O)O)=C(COC(N)=O)CS[C@H]12)c1ccco1 | -2.22%
COc1ccc(OCC(=O)Nc2c3c(nn2-c2ccccc2)CS(=O)(=O)C3)cc1 | -4.09%
CC1=NCCc2c1[nH]c1ccccc21 | 5.56%
CCCC/C=C1\CCc2c([nH]c3ccccc23)C1=O | 8.47%
O=C(CCS(=O)(=O)Cc1ccc(Cl)cc1)NCCc1ccccc1 | -1.47%
CC1=C(C(=O)OC(C)C)C(c2ccc(C)o2)C(C(=O)OC(C)C)=C(C)N1 | 6.14%
COc1ccccc1CN1CC(C(=O)NC2CCCCC2)CC1=O (configuration not stated) | 1.61%
Cc1ccc2oc(=O)c(/C=C(\O)C(C)(C)C)nc2c1 | -12.4%
O=c1oc2ccc(Cl)cc2nc1/C=C(\O)c1ccco1 | -30.4%
Cc1ccc(/C(O)=C/c2nc3cc(C)ccc3oc2=O)cc1 | -48.6%
Cc1ccc(/C(O)=C/c2nc3ccccc3oc2=O)cc1 | -11.1%
CC(C)(C)/C(O)=C/c1nc2ccccc2oc1=O | -3.78%
CC(C)C/C(O)=C/c1nc2cc(Cl)ccc2oc1=O | -18.3%
